Data from PubChem BioAssay AID1159580 (chemical genetic matrix, 2015).
In all, about 5,500 compounds went through this assay and about 2,000 (36%) were called active. Another 18% or so got no clear call; they are omitted. No stated cut-off is given here; in the data, active means normalized growth mostly below about 0.91 (no sharp cut-off); inconclusive means no clear call, values can overlap the other calls; inactive means mostly above about 0.92. The list shows a part of the results.

Test: chemical genetic growth profiling, strain panel (AID 1159580);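 further: tested at 20 µM; growth read once vehicle control cultures reached saturation at 30 °C; 1 = growth at the plate median or of vehicle wells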
Conditions: growth OD

Measured: normalized growth

C[n+]1ccccc1/C=N/O
inactive: S. cerevisiae deletion strains, locus YJR066W, strain TOR1, stronger effect = lower value 0.986 | S. cerevisiae deletion strains, locus YKL009W, strain mrt4, stronger effect = lower value 1.03 | S. cerevisiae deletion strains, locus YKL068W, stronger effect = lower value 1.01 | S. cerevisiae deletion strains, locus YKL085W, strain MDH1 (second series), stronger effect = lower value 1 | S. cerevisiae deletion strains, locus YKL085W, strain MDH1, stronger effect = lower value 1 | S. cerevisiae deletion strains, locus YKL160W, strain elf1, stronger effect = lower value 0.997 | S. cerevisiae deletion strains, locus YKL190W, strain CNB1, stronger effect = lower value 1.01 | S. cerevisiae deletion strains, locus YKR001C, strain vps1, stronger effect = lower value 0.989 | S. cerevisiae deletion strains, locus YKR026C, strain gcn3, stronger effect = lower value 1.01 | S. cerevisiae deletion strains, locus YKR091W, strain srl3, stronger effect = lower value 0.993 | S. cerevisiae deletion strains, locus YLL001W, strain dnm1, stronger effect = lower value 0.973 | S. cerevisiae deletion strains, locus YLL026W, stronger effect = lower value 0.996 | S. cerevisiae deletion strains, locus YLL041C, strain sdh2, stronger effect = lower value 0.985 | S. cerevisiae deletion strains, locus YLR027C, strain aat2, stronger effect = lower value 1.01 | S. cerevisiae deletion strains, locus YLR039C, strain RIC1, stronger effect = lower value 1.01 | S. cerevisiae deletion strains, locus YLR058C, strain SHM2, stronger effect = lower value 1.01 | S. cerevisiae deletion strains, locus YLR102C, strain apc9, stronger effect = lower value 0.994 | S. cerevisiae deletion strains, locus YLR113W, strain HOG1, stronger effect = lower value 0.999 | S. cerevisiae deletion strains, locus YLR221C, strain rsa3, stronger effect = lower value 1.02 | S. cerevisiae deletion strains, locus YLR258W, strain gsy2, stronger effect = lower value 0.991 | S. cerevisiae deletion strains, locus YLR262C, strain YPT6 (second series), stronger effect = lower value 1.02 | S. cerevisiae deletion strains, locus YLR262C, strain YPT6, stronger effect = lower value 1 | S. cerevisiae deletion strains, locus YLR268W, strain sec22, stronger effect = lower value 0.998 | S. cerevisiae deletion strains, locus YLR320W, strain mms22, stronger effect = lower value 0.981 | S. cerevisiae deletion strains, locus YLR330W, strain CHS5, stronger effect = lower value 1.01 | S. cerevisiae deletion strains, locus YLR342W, strain FKS1 (second series), stronger effect = lower value 1 | S. cerevisiae deletion strains, locus YLR342W, strain FKS1, stronger effect = lower value 1.02 | S. cerevisiae deletion strains, locus YLR357W, strain rsc2, stronger effect = lower value 0.958 | S. cerevisiae deletion strains, locus YLR370C, strain arc18, stronger effect = lower value 1.01 | S. cerevisiae deletion strains, locus YLR371W, strain rom2, stronger effect = lower value 0.993 | S. cerevisiae deletion strains, locus YLR384C, strain iki3, stronger effect = lower value 1 | S. cerevisiae deletion strains, locus YLR418C, strain cdc73, stronger effect = lower value 0.983 | S. cerevisiae deletion strains, locus YML016C, strain PPZ1, stronger effect = lower value 1.01 | S. cerevisiae deletion strains, locus YML032C, strain rad52, stronger effect = lower value 0.989 | S. cerevisiae deletion strains, locus YML120C, strain ndi1, stronger effect = lower value 1.02 | S. cerevisiae deletion strains, locus YML124C, strain tub3, stronger effect = lower value 1 | S. cerevisiae deletion strains, locus YMR058W, strain fet3, stronger effect = lower value 1.01 | S. cerevisiae deletion strains, locus YMR078C, strain ctf18, stronger effect = lower value 0.993 | S. cerevisiae deletion strains, locus YMR125W, strain sto1, stronger effect = lower value 1 | S. cerevisiae deletion strains, locus YMR129W, stronger effect = lower value 0.998 | S. cerevisiae deletion strains, locus YMR205C, strain PFK2, stronger effect = lower value 1.01 | S. cerevisiae deletion strains, locus YMR223W, strain ubp8, stronger effect = lower value 1.01 | S. cerevisiae deletion strains, locus YMR231W, strain pep5, stronger effect = lower value 0.996 | S. cerevisiae deletion strains, locus YMR307W, strain GAS1, stronger effect = lower value 0.992 | S. cerevisiae deletion strains, locus YNL067W, strain RPL9B, stronger effect = lower value 1 | S. cerevisiae deletion strains, locus YNL071W, strain lat1, stronger effect = lower value 1.01 | S. cerevisiae deletion strains, locus YNL128W, strain TEP1, stronger effect = lower value 1.02 | S. cerevisiae deletion strains, locus YNL153C, strain GIM3, stronger effect = lower value 1.01 | S. cerevisiae deletion strains, locus YNL183C, strain NPR1, stronger effect = lower value 0.924 | S. cerevisiae deletion strains, locus YNL209W, strain ssb2, stronger effect = lower value 1.02 | S. cerevisiae deletion strains, locus YNL233W, strain BNI4, stronger effect = lower value 0.999 | S. cerevisiae deletion strains, locus YNL248C, strain rpa49, stronger effect = lower value 0.978 | S. cerevisiae deletion strains, locus YNL250W, strain rad50, stronger effect = lower value 1.01 | S. cerevisiae deletion strains, locus YNL271C, strain bni1, stronger effect = lower value 1.01 | S. cerevisiae deletion strains, locus YNL298W, strain CLA4, stronger effect = lower value 1.01 | S. cerevisiae deletion strains, locus YNL307C, strain MCK1, stronger effect = lower value 0.992 | S. cerevisiae deletion strains, locus YNL322C, strain KRE1 (second series), stronger effect = lower value 0.991 | S. cerevisiae deletion strains, locus YNR049C, strain mso1, stronger effect = lower value 1.01 | S. cerevisiae deletion strains, locus YNR052C, strain pop2, stronger effect = lower value 1 | S. cerevisiae deletion strains, locus YOL006C, strain TOP1, stronger effect = lower value 1.01 | S. cerevisiae deletion strains, locus YOL012C, strain htz1 1.12 | S. cerevisiae deletion strains, locus YOL147C, strain pex11, stronger effect = lower value 1 | S. cerevisiae deletion strains, locus YOR001W, strain rrp6, stronger effect = lower value 0.992 | S. cerevisiae deletion strains, locus YOR061W, strain CKA2, stronger effect = lower value 1.01 | S. cerevisiae deletion strains, locus YOR069W, strain VPS5, stronger effect = lower value 1.01 | S. cerevisiae deletion strains, locus YOR070C, strain gyp1, stronger effect = lower value 1 | S. cerevisiae deletion strains, locus YOR080W, strain dia2, stronger effect = lower value 1 | S. cerevisiae deletion strains, locus YOR083W, strain WHI5, stronger effect = lower value 0.948 | S. cerevisiae deletion strains, locus YOR106W, strain vam3, stronger effect = lower value 0.995 | S. cerevisiae deletion strains, locus YOR136W, strain idh2, stronger effect = lower value 0.993 | S. cerevisiae deletion strains, locus YOR144C, strain elg1, stronger effect = lower value 0.994 | S. cerevisiae deletion strains, locus YOR184W, strain ser1, stronger effect = lower value 0.985 | S. cerevisiae deletion strains, locus YOR231W, strain MKK1, stronger effect = lower value 1.02 | S. cerevisiae deletion strains, locus YOR265W, strain rbl2, stronger effect = lower value 1 | S. cerevisiae deletion strains, locus YOR270C, strain vph1, stronger effect = lower value 1.04 | S. cerevisiae deletion strains, locus YOR290C, strain snf2, stronger effect = lower value 1.03 | S. cerevisiae deletion strains, locus YOR316C, strain cot1, stronger effect = lower value 1 | S. cerevisiae deletion strains, locus YPL051W, strain arl3, stronger effect = lower value 1.02 | S. cerevisiae deletion strains, locus YPL055C, strain LGE1, stronger effect = lower value 1.04 | S. cerevisiae deletion strains, locus YPL078C, strain atp4, stronger effect = lower value 0.992 | S. cerevisiae deletion strains, locus YPL106C, strain sse1, stronger effect = lower value 0.99 | S. cerevisiae deletion strains, locus YPL240C, strain hsp82, stronger effect = lower value 1 | S. cerevisiae deletion strains, locus YPL256C, strain CLN2, stronger effect = lower value 1.01 | S. cerevisiae deletion strains, locus YPR119W, strain clb2, stronger effect = lower value 0.998 | S. cerevisiae deletion strains, locus YPR141C, strain kar3, stronger effect = lower value 0.997 | S. cerevisiae deletion strains, locus YPR163C, strain tif3, stronger effect = lower value 1.01 | S. cerevisiae deletion strains, locus YPR167C, strain met16, stronger effect = lower value 0.992 | S. cerevisiae deletion strains, strain wtn01, stronger effect = lower value 0.993 | S. cerevisiae strains, strain wild type, stronger effect = lower value 1.01
